Results from PubChem BioAssay (EPA / NIEHS).
Records with an inconclusive call do not appear. Active and inactive are the calls of the source. How the source made its calls: active means hit-call score of the fitted dose curve at least 0.9, where 1 is the maximum; inconclusive means response in the unintended direction; inactive means score below 0.9.

system: NCBI gene 24521; assay: NVS_IC_rKATPCh: NovaScreen (NVS) Ion Channel Assay for rat Potassium Channel, ATP-Sensitive (KATPCh) (AID 2283319)
Experimental: NVS_IC_rKATPCh is a biochemical, single-readout assay that uses extracted gene-proteins from Rat cortical membranes in a tissue-based cell-free assay. Measurements were taken 2 hours after chemical dosing in a 48-well plate.NVS_IC_rKATPCh is one of one assay component(s) measured or calculated from the NVS_IC_rKATPCh assay. It is designed to make measurements of radioligand binding, a form of binding reporter, as detected with scintillation counting signals by Filter-based radiodetection technology.Data from the assay component NVS_IC_rKATPCh was analyzed into 1 assay endpoint. This assay endpoint, NVS_IC_rKATPCh, was analyzed in the positive analysis fitting direction relative to DMSO as the negative control and baseline of activity. Using a type of binding reporter, loss-of-signal activity can be used to understand changes in the binding as they relate to the gene Kcnj1. Furthermore, this assay endpoint can be referred to as a primary readout, because the performed assay has only produced 1 assay endpoint. To generalize the intended target to other relatable targets, this assay endpoint is annotated to the ion channel intended target family, where the subfamily is potassium channel.
(§1) Binding assays used specific radioligands (tritiated, iodinated) with non-radioactive competitive displacement ligands in agonist or antagonist protocols (as indicated) and various reference compounds and inhibitors to titrate specific binding to receptors and transporters. Most enzyme assays (CYPs, kinases, phosphatases, proteases, HDACs) used recombinant protein and specific substrates (fluorescence mostly, some colorimetric and radioactive) and inhibitors, followed by a biochemical separation of substrate and product. All assays for the biochemical HTS were initially run in duplicate at a single concentration (10 uM for CYP450 assays and 25 uM for all others). Assay-chemical combinations meeting a pre-defined threshold (e.g., 30% inhibition and other criteria defined below) were then run in singleton concentration-response format with maximum concentration of 20 uM for CYPs and 50 uM for all others. Each assay was run with positive and negative controls, and concurrent controls on every plate. The follow-up (secondary) screen tested active chemical-pairs in concentration series, as well as a few additional assays not tested in the primary screen, some selected negative inactives, and several cases re-run in the concentration series for confirmatory purposes.

| Compound | outcome | AC50 |
| --- | --- | --- |
| CCn1nc(C)c2c1C(=O)NCC(c1ccc(O)cc1)=N2 | inactive | – |
| Cc1ccc(S(=O)(=O)NC(=O)NN2CCCCCC2)cc1 | – | 3.58 µM (active) |
| O=C(O)[C@H](O)[C@@H](O)C(=O)O | inactive | – |
| O=C(O)c1cccc(C(=O)O)c1 | inactive | – |

system: not listed separately; assay: NVS_IC_rCaDHPRCh_L: NovaScreen (NVS) Ion Channel Assay for rat Calcium Channel, Type L, Dihydropyridine Site (CaDHPRCh_L) (AID 2283320)
Outline: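 Radioligand binding to dihydropyridine site on rat cortical membranes, filter-based scintillation counting, 1 h after dosing. Screened in duplicate at 25 uM; actives rerun in concentration-response up to 50 uM. Loss of signal versus DMSO baseline.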

| Compound | outcome | AC50 |
| --- | --- | --- |
| CCn1nc(C)c2c1C(=O)NCC(c1ccc(O)cc1)=N2 | inactive | – |
| C=CCc1cc(S(=O)(=O)c2ccc(O)c(CC=C)c2)ccc1O | – | 8.51 µM (active) |
| c1ccc(C(O[C@@H]2CCCN(CCc3ccc4c(c3)OCO4)C2)c2ccccc2)cc1 | – | 6.43 µM (active) |

target: Sodium channel protein type 1 subunit alpha (Rattus norvegicus) (UniProt P04774); assay: NVS_IC_rNaCh_site2: NovaScreen (NVS) Ion Channel Assay for rat Sodium Channel, Site 2 (NaCh) (AID 2283322);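 further: hit means loss of radioligand binding signal relative to DMSO so AC50 marks displacement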
Outline: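 Membranes: rat forebrain. Format: competitive radioligand displacement, filter separation, scintillation readout, 1 h exposure. Primary screen in duplicate at 25 uM; actives retested in concentration series.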

| Compound | AC50 | outcome |
| --- | --- | --- |
| Cc1nccn1-c1ccc(Sc2cccc(C3(C(N)=O)CCOCC3)c2)cc1 | 17.7 µM (active) | – |
| CCCCCCCCCC | – | inactive |
| CCn1nc(C)c2c1C(=O)NCC(c1ccc(O)cc1)=N2 | – | inactive |
| C=CCc1cc(S(=O)(=O)c2ccc(O)c(CC=C)c2)ccc1O | 22.5 µM (active) | – |
| c1ccc(C(O[C@@H]2CCCN(CCc3ccc4c(c3)OCO4)C2)c2ccccc2)cc1 | 0.832 µM (active) | – |
| COc1cc(C(C)C)c2c(c1)S(=O)(=O)N(COc1cc(=O)n3cccc(OCCN4CCCCC4)c3n1)C2=O | 4.01 µM (active) | – |
| NC(=O)N1c2ccccc2C=Cc2ccccc21 | – | inactive |

target: bovine Gamma-Aminobutyric Acid Type A Receptor BDZ, alpha 5 site (GABARa5), GABRA5 (gene 523515) (UniProt Q08E50); assay: NVS_LGIC_bGABARa5: NovaScreen (NVS) Ligand-Gated Ion Channel Assay for bovine Gamma-Aminobutyric Acid Type A Receptor BDZ, alpha 5 site (GABARa5) (AID 2283323)
Outline: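 Radioligand competitive displacement binding on bovine hippocampal membranes, read 1 hr after dosing by filter-based scintillation counting. Primary screen at 25 uM in duplicate; actives (e.g. ≥30% inhibition) then run in concentration-response up to 50 uM.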

bovine Gamma-Aminobutyric Acid Type A Receptor BDZ, alpha 5 site (GABARa5), GABRA5 (gene 523515), sequence (Q08E50 whole entry, looked up): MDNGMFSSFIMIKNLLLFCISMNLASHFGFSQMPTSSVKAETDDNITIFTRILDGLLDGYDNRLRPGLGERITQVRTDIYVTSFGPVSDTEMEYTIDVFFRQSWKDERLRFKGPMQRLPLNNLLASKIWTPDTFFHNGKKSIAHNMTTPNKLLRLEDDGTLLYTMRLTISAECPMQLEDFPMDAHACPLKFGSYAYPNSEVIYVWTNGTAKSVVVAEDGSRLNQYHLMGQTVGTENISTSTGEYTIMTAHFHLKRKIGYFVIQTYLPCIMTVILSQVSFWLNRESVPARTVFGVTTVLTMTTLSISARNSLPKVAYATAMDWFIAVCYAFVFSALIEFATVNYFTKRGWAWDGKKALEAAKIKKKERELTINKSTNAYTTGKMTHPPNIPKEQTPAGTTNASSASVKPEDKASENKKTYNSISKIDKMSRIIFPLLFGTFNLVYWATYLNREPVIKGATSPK

| Compound | AC50 | outcome |
| --- | --- | --- |
| CCOc1ccc2[nH]cc(C(=O)NCc3ccccc3)c(=O)c2n1 | 0.0253 µM (active) | – |
| c1ccc(C(O[C@@H]2CCCN(CCc3ccc4c(c3)OCO4)C2)c2ccccc2)cc1 | – | inactive |
| CCCOc1ccc(S(=O)(=O)N2CCN(CC)CC2)cc1-c1nc2c(CC)n(Cc3ccccn3)nc2c(=O)[nH]1 | – | inactive |

target: rat Glutamate, AMPA Site (AMPA), Gria1 (gene 50592) (UniProt P19490); assay: NVS_LGIC_rAMPA: NovaScreen (NVS) Ligand-Gated Ion Channel Assay for rat Glutamate, AMPA Site (AMPA) (AID 2283324)
Outline: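 Rat forebrain membranes; radioligand binding read 1 h after dosing by filtration and scintillation counting. Duplicate single-point screen at 25 uM, then concentration-response to 50 uM for threshold hits (e.g. 30% inhibition); loss of signal vs DMSO.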

rat Glutamate, AMPA Site (AMPA), Gria1 (gene 50592), sequence (P19490 whole entry, looked up): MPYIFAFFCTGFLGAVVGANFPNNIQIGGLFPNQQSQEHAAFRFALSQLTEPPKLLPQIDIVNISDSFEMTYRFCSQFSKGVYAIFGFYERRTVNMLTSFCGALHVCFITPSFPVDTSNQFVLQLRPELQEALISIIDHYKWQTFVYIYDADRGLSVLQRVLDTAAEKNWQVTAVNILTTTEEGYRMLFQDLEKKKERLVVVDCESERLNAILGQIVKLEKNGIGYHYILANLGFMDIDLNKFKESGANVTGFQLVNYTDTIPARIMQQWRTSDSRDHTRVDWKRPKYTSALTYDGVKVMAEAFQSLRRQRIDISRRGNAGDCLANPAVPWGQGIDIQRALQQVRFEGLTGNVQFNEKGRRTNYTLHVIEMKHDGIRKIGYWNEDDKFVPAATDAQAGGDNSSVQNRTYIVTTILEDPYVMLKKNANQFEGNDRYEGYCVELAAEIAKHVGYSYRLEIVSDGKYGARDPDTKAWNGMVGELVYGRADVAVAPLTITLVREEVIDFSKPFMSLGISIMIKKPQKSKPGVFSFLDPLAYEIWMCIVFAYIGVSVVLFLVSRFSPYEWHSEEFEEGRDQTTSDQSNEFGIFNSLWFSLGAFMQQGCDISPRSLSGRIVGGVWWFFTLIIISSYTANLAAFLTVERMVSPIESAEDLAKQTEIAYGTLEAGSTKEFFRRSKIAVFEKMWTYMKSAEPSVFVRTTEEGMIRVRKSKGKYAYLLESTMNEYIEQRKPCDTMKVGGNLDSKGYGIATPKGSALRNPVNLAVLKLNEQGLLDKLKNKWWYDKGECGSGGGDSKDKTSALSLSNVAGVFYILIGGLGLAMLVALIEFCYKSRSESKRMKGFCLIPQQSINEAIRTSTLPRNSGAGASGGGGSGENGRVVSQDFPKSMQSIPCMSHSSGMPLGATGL

| Compound | outcome | AC50 |
| --- | --- | --- |
| CCCCCCCCCC | inactive | – |
| O=C1CN(N=Cc2ccc([N+](=O)[O-])o2)C(=O)N1 | inactive | – |
| CCN(CC)C(=S)SSC(=S)N(CC)CC | inactive | – |
| COCc1nnc(-c2ccc[n+]([O-])c2)n1-c1c(Cl)c(Cl)cc2[nH]c(=O)c(=O)[nH]c12 | – | 12.6 µM (active) |
| CCc1cccc(CC)c1N | inactive | – |
| OCCOCCOCCO | inactive | – |

target: human Serotonin, 5-Hydroxytryptamine Receptor 3 (5HT3), HTR3A (gene 3359) (UniProt P46098); assay: NVS_LGIC_h5HT3: NovaScreen (NVS) Ligand-Gated Ion Channel Assay for human Serotonin, 5-Hydroxytryptamine Receptor 3 (5HT3) (AID 2283325)
Experimental: NVS_LGIC_h5HT3 is a biochemical, single-readout assay that uses extracted gene-proteins from HEK293 in a cell-free assay. Measurements were taken 1 hour after chemical dosing in a 96-well plate.NVS_LGIC_h5HT3 is one of one assay component(s) measured or calculated from the NVS_LGIC_h5HT3 assay. It is designed to make measurements of radioligand binding, a form of binding reporter, as detected with scintillation counting signals by Filter-based radiodetection technology.Data from the assay component NVS_LGIC_h5HT3 was analyzed into 1 assay endpoint. This assay endpoint, NVS_LGIC_h5HT3, was analyzed in the positive analysis fitting direction relative to DMSO as the negative control and baseline of activity. Using a type of binding reporter, loss-of-signal activity can be used to understand changes in the binding as they relate to the gene HTR3A. Furthermore, this assay endpoint can be referred to as a primary readout, because the performed assay has only produced 1 assay endpoint. To generalize the intended target to other relatable targets, this assay endpoint is annotated to the ion channel intended target family, where the subfamily is ligand-gated ion channel.
as §1

human Serotonin, 5-Hydroxytryptamine Receptor 3 (5HT3), HTR3A (gene 3359), sequence (P46098 whole entry, looked up): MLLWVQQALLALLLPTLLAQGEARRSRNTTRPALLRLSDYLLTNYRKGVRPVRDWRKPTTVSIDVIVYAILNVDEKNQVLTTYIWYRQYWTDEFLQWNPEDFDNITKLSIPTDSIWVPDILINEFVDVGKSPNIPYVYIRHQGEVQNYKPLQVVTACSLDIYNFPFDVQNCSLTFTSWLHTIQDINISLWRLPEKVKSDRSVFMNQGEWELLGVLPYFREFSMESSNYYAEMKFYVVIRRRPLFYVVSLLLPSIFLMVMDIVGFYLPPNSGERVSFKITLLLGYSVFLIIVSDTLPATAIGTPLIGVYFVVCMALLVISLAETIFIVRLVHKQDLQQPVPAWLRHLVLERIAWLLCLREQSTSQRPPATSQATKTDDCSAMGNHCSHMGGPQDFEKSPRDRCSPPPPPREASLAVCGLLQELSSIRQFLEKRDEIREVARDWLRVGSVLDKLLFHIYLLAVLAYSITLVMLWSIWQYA

| Compound | outcome | AC50 |
| --- | --- | --- |
| CCn1nc(C)c2c1C(=O)NCC(c1ccc(O)cc1)=N2 | inactive | – |
| CCCCCCCCCCCCCCCCOS(=O)(=O)O | – | 17.3 µM (active) |
| O=C1CN(N=Cc2ccc([N+](=O)[O-])o2)C(=O)N1 | inactive | – |
| c1ccc2c(c1)-c1cccc3c1c-2cc1ccccc13 | inactive | – |
| CCN(CC)C(=S)SSC(=S)N(CC)CC | inactive | – |
| O=c1[nH]cnc2c1ncn2[C@H]1CC[C@@H](CO)O1 | inactive | – |

target: rat Gamma-Aminobutyric Acid Type A Receptor, Non-Selective (GABAR-NonSelective), Gabra1 (gene 29705) (UniProt P62813); assay: NVS_LGIC_rGABAR_NonSelective: NovaScreen (NVS) Ligand-Gated Ion Channel Assay for rat Gamma-Aminobutyric Acid Type A Receptor, Non-Selective (GABAR-NonSelective) (AID 2283326)
Outline: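 Radioligand displacement on rat whole-brain extract, 1 h, filter scintillation readout; signal loss fitted versus DMSO. Primary screen in duplicate at 25 uM; hits (e.g. ≥30% inhibition) retested in concentration-response up to 50 uM.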

rat Gamma-Aminobutyric Acid Type A Receptor, Non-Selective (GABAR-NonSelective), Gabra1 (gene 29705), sequence (P62813 whole entry, looked up): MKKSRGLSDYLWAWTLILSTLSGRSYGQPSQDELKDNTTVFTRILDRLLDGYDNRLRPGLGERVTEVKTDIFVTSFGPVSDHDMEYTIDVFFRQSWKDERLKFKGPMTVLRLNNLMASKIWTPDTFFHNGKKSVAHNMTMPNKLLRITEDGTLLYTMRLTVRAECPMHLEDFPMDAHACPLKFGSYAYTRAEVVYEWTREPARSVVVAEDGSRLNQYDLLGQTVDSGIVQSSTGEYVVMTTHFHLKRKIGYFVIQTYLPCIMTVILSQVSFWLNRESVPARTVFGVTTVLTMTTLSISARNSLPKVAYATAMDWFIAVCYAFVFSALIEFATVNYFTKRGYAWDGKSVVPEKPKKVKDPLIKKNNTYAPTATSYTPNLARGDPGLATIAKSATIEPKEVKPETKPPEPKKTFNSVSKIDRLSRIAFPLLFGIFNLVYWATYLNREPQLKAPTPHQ

| Compound | outcome | AC50 |
| --- | --- | --- |
| CCOc1ccc2[nH]cc(C(=O)NCc3ccccc3)c(=O)c2n1 | inactive | – |
| CCCC(CCC)C(=O)O | inactive | – |
| NC(=O)N1c2ccccc2C=Cc2ccccc21 | – | 4.66 µM (active) |
| OC(CCl)CCl | – | 4.96 µM (active) |

target: human Constitutive Androstane Receptor (CAR), NR1I3 (gene 9970) (UniProt Q14994); assay: NVS_NR_hCAR_Agonist: NovaScreen (NVS) Nuclear Receptor Binding Assay for human Constitutive Androstane Receptor Agonism (CAR) (AID 2283328)
Outline: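 Cell-free TR-FRET binding readout with extracted human CAR protein, read 1 h after dosing. Gain of signal fitted against DMSO baseline. Single-concentration duplicates at 25 uM, then concentration-response up to 50 uM for actives.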

human Constitutive Androstane Receptor (CAR), NR1I3 (gene 9970), sequence (Q14994 whole entry, looked up): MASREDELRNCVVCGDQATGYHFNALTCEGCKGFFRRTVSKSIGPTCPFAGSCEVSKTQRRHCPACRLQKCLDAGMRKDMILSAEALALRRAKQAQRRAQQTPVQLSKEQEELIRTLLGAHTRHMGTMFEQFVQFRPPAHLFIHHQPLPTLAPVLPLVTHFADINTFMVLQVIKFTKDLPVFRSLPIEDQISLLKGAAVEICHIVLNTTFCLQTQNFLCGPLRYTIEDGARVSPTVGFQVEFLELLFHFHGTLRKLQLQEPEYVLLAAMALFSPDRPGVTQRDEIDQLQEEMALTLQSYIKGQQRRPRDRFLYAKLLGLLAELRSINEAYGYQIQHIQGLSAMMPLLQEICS

| Compound | outcome |
| --- | --- |
| COc1cc(C(C)C)c2c(c1)S(=O)(=O)N(COc1cc(=O)n3cccc(OCCN4CCCCC4)c3n1)C2=O | inactive |
| Cc1nc(-c2ccccn2)ncc1C(=O)Nn1cc(C)c2cc(F)ccc21 | inactive |
| OCCOCCOCCO | inactive |
